Hits are enriched below; roughly 12% of the tested compounds scored in any of these assays.
HP1b binding inh – HP1-beta chromodomain-methylated histone interaction inhibition | Potency, µM (series often up to 114 µM), usual class: inhibitors | hit rate 0.56% among 390,000 | AlphaScreen HP1-beta / biotin-H3K9me3 peptide binding; note: nearly all actives have a fitted effect of over 70% in size
Target sequence (P83916 whole entry, looked up): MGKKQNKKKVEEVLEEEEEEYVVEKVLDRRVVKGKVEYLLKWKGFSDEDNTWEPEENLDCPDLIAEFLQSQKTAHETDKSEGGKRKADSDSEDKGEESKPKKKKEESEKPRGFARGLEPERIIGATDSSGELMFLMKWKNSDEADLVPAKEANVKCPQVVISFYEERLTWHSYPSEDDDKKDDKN
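Compound inhibition of the preformed complex between 50 nM HP1-beta and 50 nM biotinylated H3K9me3 peptide was read by AlphaScreen. Buffer was PBS pH 7.4 with 0.01% Tween-20. Incubations ran 30 min at room temperature, with 10 ug/mL donor/acceptor beads.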
JMJD2A Tudor inh – inhibitors of human JMJD2A Tudor domain. O75164. AlphaScreen JMJD2A-Tudor / H3K4me3 peptide binding. Potency, µM (top dose mostly 114 µM), most hits filed as inhibitors. hit rate 4.4% among 390,000; note: nearly all actives have a fitted effect of over 50% in size
BAZ2B block – BAZ2B (human) inhibition. Q9UIF8. AlphaScreen BAZ2B-H3K14Ac peptide displacement. Potency, µM (titrated, usually from 114 µM), most hits filed as inhibitors. hit rate 4.4% among 360,000. AID 504333; note: nearly all actives have a fitted effect of over 60% in size
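BAZ2B 50 nM plus b-H3(5-23)K14Ac 50 nM, PBS pH 7.4/0.01% Tween-20, 30 min RT; compound added (max 110 uM), 30 min RT; streptavidin donor/Ni-chelate acceptor beads 10 ug/mL final, 20 min dark; AlphaScreen read.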
Sfp PPTase inh – blocks B. subtilis Sfp PPTase activity; Q9F4F7; Biochemical Sfp PPTase activity, qHTS; Potency, µM, hits mostly inhibitors; hit rate 3.5% among 310,000; AID 1490;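 note: the enzyme is Sfp with the accession as filed and its product quenches rhodamine fluorescence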
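With Hepes-Na pH 7.6 buffer containing 10 mM MgCl2, Sfp (15 nM) modified BHQ-2-YbbR (12.5 uM) using rhodamine-CoA (5 uM). Two reads 30 minutes apart at 525/598 nm yielded each well's rate.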
L3MBTL1 block – L3MBTL1 (human) inhibition | Q9Y468 | AlphaScreen L3MBTL1–H3K9me1 peptide binding | Potency, µM (series often up to 57.1 µM), hits mostly inhibitors | hit rate 0.66% among 230,000 | AID 485360; note: nearly all actives have a fitted effect of over 60% in size
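First, the protein-peptide complex forms for 30 min at room temperature (L3MBTL1 50 nM, biotinylated H3K9me1 peptide 75 nM). Next, compounds are pin-transferred and incubated 30 min. Finally, AlphaScreen beads are added and read after 30 min.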
G9a inh – blocks human histone lysine methyltransferase G9a. G9a H3K9 monomethylation, AlphaScreen, 2 h. Q96KQ7. hit rate 8.8% among 350,000. AID 504332. Potency, µM (highest dose often 102 µM), hits mostly inhibitors; note: nearly all actives have a fitted effect of over 75% in size
Target sequence (Q96KQ7 913-1193 limits assumed): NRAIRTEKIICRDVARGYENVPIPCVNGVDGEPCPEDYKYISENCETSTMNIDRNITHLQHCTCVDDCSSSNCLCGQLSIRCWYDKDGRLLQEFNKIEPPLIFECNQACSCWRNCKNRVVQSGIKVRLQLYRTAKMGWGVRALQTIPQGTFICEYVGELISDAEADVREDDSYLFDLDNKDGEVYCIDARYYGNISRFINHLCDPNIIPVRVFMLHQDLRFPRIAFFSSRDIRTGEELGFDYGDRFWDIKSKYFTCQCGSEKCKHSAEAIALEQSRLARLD
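G9a (20 nM) was preincubated 15 min with compound, then reacted 2 h at room temperature with 500 nM biotin-H3K9 peptide and 20 µM SAM. Monomethyl-H3K9 detected by AlphaScreen using anti-H3K9me1 antibody.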
Large screens that a line does not name were inactive. Calls come from the whole dose curve; as a rule, active = well fitted curve in the direction sought with a large enough effect; inconclusive = small, poorly fitted or top-dose-only effect, or another doubt; inactive = no such curve, though single readings can be large; an effect the other way counts as inactive or inconclusive.

CCc1ccc(NC(=O)CCS(=O)(=O)c2cccc3nsnc23)cc1	Sfp PPTase inh 79µM, G9a inh 40µM (no result: L3MBTL1 block)
CCOC(=O)NC(NC(=S)Nc1ccccc1OC)C(Cl)(Cl)Cl (stereo not drawn)	G9a inh inconclusive
CCOC(=O)C(NC(=O)c1cccnc1)(Nc1cccc(C)n1)C(F)(F)F (stereo not drawn)	none (no result: L3MBTL1 block)
COCCSc1ccccc1C(=O)Nc1ccc(Cl)cc1	JMJD2A Tudor inh inconclusive, BAZ2B block inconclusive, Sfp PPTase inh inconclusive, G9a inh 7.1µM
COc1ccccc1Nc1ccc(NS(=O)(=O)c2ccc(C(C)=O)cc2)cc1	HP1b binding inh inconclusive, JMJD2A Tudor inh 39.8µM, BAZ2B block inconclusive, G9a inh 35.5µM (no result: L3MBTL1 block)
O=C(O)c1cccc(Cn2cc(Cl)cn2)c1	BAZ2B block inconclusive, L3MBTL1 block inconclusive
COc1ccccc1C1(O)C(=O)Nc2ccccc21 (stereo not drawn)	none (no result: L3MBTL1 block)
Cc1ccc(C23CC4CC(CC(C(=O)NC(C(=O)O)C(C)C)(C4)C2)C3)cc1 (stereo not drawn)	none
Cc1cccc2c1-c1sc(C(=O)Nc3ccccc3N3CCN(C)CC3)cc1CO2	JMJD2A Tudor inh inconclusive, BAZ2B block 45µM, Sfp PPTase inh 35µM (no result: L3MBTL1 block, G9a inh)
COc1ccc(CNC(=O)CC(C)n2nc(C)cc2C)cc1 (stereo not drawn)	none (no result: Sfp PPTase inh, L3MBTL1 block)
CCOc1ccc(NC(=O)CSc2ncc3c(n2)-c2ccc(Cl)cc2N(Cc2ccccc2)S3(=O)=O)cc1	none (no result: Sfp PPTase inh, L3MBTL1 block)
O=C(Nc1ccccc1N1CCCC1)c1ccc(Br)o1	JMJD2A Tudor inh inconclusive, BAZ2B block inconclusive, G9a inh 4.5µM
CC1(CCc2ccc3c(c2)OCO3)NCCc2c1[nH]c1ccccc21 (stereo not drawn)	JMJD2A Tudor inh inconclusive, G9a inh 50.1µM (no result: L3MBTL1 block)
C/C(N)=C(/C#N)C(=O)CSc1nc2ccc(C)cc2[nH]1	G9a inh 15.8µM
CC(C)Sc1nnc(NC(=O)c2ccco2)s1	G9a inh 25.1µM (no result: L3MBTL1 block)
COc1ccc(/C=C2\SC(=S)N(C(C(=O)O)c3ccccc3)C2=O)c(OC)c1 (stereo not drawn)	BAZ2B block inconclusive, Sfp PPTase inh 70.8µM, G9a inh 50.1µM
CCOc1ccc(N(CC(=O)N/N=C/c2ccc(OC(C)C)cc2)S(C)(=O)=O)cc1	JMJD2A Tudor inh inconclusive, BAZ2B block 56µM, G9a inh inconclusive
CCS(=O)(=O)N1CCN(C(C)CCc2ccccc2)CC1 (stereo not drawn)	HP1b binding inh inconclusive, JMJD2A Tudor inh 8.9µM, BAZ2B block inconclusive, G9a inh inconclusive
O=S(=O)(NCc1ccccc1)c1ccc2[nH]c3c(c2c1)CCCCC3	JMJD2A Tudor inh inconclusive, G9a inh 14µM (no result: Sfp PPTase inh, L3MBTL1 block)
S=C(NCc1ccco1)Nc1ccccc1	none
Cc1cc(C)c2c(=O)n(CC(=O)Nc3cccc(F)c3)sc2n1	HP1b binding inh inconclusive, JMJD2A Tudor inh 1.12µM, BAZ2B block 50.1µM, Sfp PPTase inh 3.16µM, G9a inh 0.316µM
Cc1ccc(CNS(=O)(=O)c2ccc3[nH]c4c(c3c2)CCCC4)cc1	JMJD2A Tudor inh inconclusive, G9a inh inconclusive (no result: Sfp PPTase inh, L3MBTL1 block)
COc1ccc(NC(=O)COc2ccccc2C)cc1S(=O)(=O)N1CCCCC1	G9a inh 50.1µM (no result: Sfp PPTase inh)
CC(c1ccc(F)cc1)n1c(-c2cccs2)n[nH]c1=S (stereo not drawn)	JMJD2A Tudor inh inconclusive, Sfp PPTase inh inconclusive, G9a inh 5µM
CC(C)CCn1c(Oc2ccccc2F)nc2c1c(=O)n(C)c(=O)n2C	BAZ2B block inconclusive (no result: Sfp PPTase inh, L3MBTL1 block)
Cc1nc(SCC(=O)c2cccc([N+](=O)[O-])c2)n[nH]1	HP1b binding inh inconclusive, JMJD2A Tudor inh 40µM, Sfp PPTase inh 20µM, G9a inh inconclusive
O=C(CSc1nnc2ccc(-c3cccnc3)nn12)Nc1ccc(F)cc1	none (no result: Sfp PPTase inh)
Cc1ccc2c(=O)cc(C(=O)Nc3c(C(=O)c4ccccc4)oc4ccccc34)oc2c1	none (no result: Sfp PPTase inh, L3MBTL1 block)
CCOC(=O)N1CCN(C(=O)Cc2ccccc2OC)CC1	G9a inh inconclusive
Cc1nn(CC(=O)N2CCCC2)c(=O)c2cc3cc(F)ccc3n12	none (no result: L3MBTL1 block)
C/C(CCc1ccc2c(c1)OCO2)=N\N=C(/N)SC1CC(=O)N(c2ccccc2F)C1=O (stereo not drawn)	BAZ2B block 16µM, Sfp PPTase inh 79µM
